# Data: PubChem BioAssay
# Activity calls are given as the source filed them. Unless noted, no rule for the calls is given here.
# How the values were obtained:
# [1] = HepG2 liver cancer cell viability effects, profiling panel, resazurin fluorescence, 24 h, PK04 Diversity Set (AID 1172); conditions: higher = more signal
# [2] = basal S. cerevisiae growth modulation, no modifier, primary screen, OD600, strain BY4716, 24 h, basal condition (AID 1173); conditions: OD600, 24 h, higher = more signal, called active from +8 up or from −8 down
# [3] = MM1S myeloma cell viability, profiling panel, resazurin fluorescence, basal, 24 h, PK04 Diversity Set (AID 1174); conditions: higher = more signal, called active from +8 up or from −8 down;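 also: MM1S multiple myeloma cell line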
# [4] = biological target: Dihydroorotate dehydrogenase (quinone), mitochondrial (Plasmodium falciparum (isolate 3D7)) (UniProt Q08210); assay: PfDHODH enzyme inhibitors, primary screen, biochemical, C-terminal His tag, absorbance 600 nm (AID 1175); conditions: DCIP absorbance 600 nm, higher = more signal, called active from +8 up or from −8 down;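 also: recombinant parasite enzyme with a five histidine tag at its C terminus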
# [5] = P. aeruginosa biofilm formation inhibitors, primary screen, strain PAO1, LB-PBS medium, absorbance 600 nm (AID 1176); conditions: P. aeruginosa PAO1 growth/biofilm, A600, 12 h; higher = more signal
# [6] = S. cerevisiae RM11-1a growth modifiers, primary screen, strain RM11-1a, OD600, basal, 24 h (AID 1177); conditions: OD600, 24 h, higher = more signal, called active from +8 up or from −8 down;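 also: cultures grown under basal conditions with no added stressor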
# [7] = E. coli acrAB mutant growth effects, primary screen, E. coli filamentation inducers, strain DRC39, OD650, 24 h (AID 1178); conditions: higher = more signal, called active from +8 up or from −8 down;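 also: growth measured as culture turbidity by optical density at 650 nm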
# [8] = E. coli acrAB mutant growth effects, primary screen, E. coli filamentation inducers, strain DRC39, OD650, 48 h (AID 1179);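 also: screen aims at cell division blockers that make cells filament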; conditions: E. coli DRC39 delta-acrAB growth, higher = more signal, called active from +8 up or from −8 down
# [9] = RPMI8226 myeloma cell viability, profiling panel, resazurin fluorescence, basal, 24 h, PK04 Diversity Set (AID 1180); conditions: higher = more signal;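 also: RPMI8826 multiple myeloma cell line at 5000 cells per well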
# [10] = biological target: E3 ubiquitin-protein ligase XIAP (Homo sapiens) (UniProt P98170); assay: XIAP binders, primary screen, biophysical, small-molecule microarray, fluorescence 635 nm (AID 1181); conditions: small-molecule microarray binding, higher = more signal;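 also: score merges 667 nm emission and signal to noise over triplicate slides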
# [11] = test system: XIP peptide (Xip251-270) binding; assay: small-molecule binders of XIP peptide, primary screen, biochemical, small-molecule microarray, fluorescence 635/667 nm, 0.1 µg/mL protein (AID 1182); conditions: fluorescent protein binding, 635 nm, higher = more signal, called active from +8 up or from −8 down
# [12] = test system: XIP peptide (Xip251-270); assay: small-molecule binders of XIP peptide, primary screen, biochemical, small-molecule microarray, fluorescence 635/667 nm, 0.5 µg/mL protein (AID 1183); conditions: small-molecule microarray binding, fluorescence 635 nm; higher = more signal
# [13] = Plasmodium falciparum growth inhibition, primary screen, strain 3D7, DAPI fluorescence, 100 nL (AID 1184);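 also: parasites grown inside human red blood cells in medium with human serum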; conditions: P. falciparum 3D7 growth, 3 d, higher = more signal
# [14] = biological target: Homeobox protein Hox-A13 (Mus musculus) (UniProt Q62424); assay: inhibitors of HoxA13-DNA binding, primary screen, biochemical, fluorescence polarization, labeled oligonucleotide (AID 1185); conditions: 15 min, higher = more signal, called active from +8 up or from −8 down
# Chain of Homeobox protein Hox-A13 (Mus musculus) (Q62424 whole entry, looked up): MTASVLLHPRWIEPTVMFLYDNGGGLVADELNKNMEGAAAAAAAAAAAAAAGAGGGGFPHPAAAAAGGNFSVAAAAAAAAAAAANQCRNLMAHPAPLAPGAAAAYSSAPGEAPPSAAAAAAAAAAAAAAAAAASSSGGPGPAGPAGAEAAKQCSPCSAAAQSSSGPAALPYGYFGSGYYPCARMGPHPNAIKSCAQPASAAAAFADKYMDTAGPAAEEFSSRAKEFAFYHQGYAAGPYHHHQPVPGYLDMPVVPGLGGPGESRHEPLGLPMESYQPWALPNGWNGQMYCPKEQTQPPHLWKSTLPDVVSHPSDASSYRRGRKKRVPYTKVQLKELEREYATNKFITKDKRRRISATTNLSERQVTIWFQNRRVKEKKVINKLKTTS
# Chain of E3 ubiquitin-protein ligase XIAP (Homo sapiens) (P98170 whole entry, looked up): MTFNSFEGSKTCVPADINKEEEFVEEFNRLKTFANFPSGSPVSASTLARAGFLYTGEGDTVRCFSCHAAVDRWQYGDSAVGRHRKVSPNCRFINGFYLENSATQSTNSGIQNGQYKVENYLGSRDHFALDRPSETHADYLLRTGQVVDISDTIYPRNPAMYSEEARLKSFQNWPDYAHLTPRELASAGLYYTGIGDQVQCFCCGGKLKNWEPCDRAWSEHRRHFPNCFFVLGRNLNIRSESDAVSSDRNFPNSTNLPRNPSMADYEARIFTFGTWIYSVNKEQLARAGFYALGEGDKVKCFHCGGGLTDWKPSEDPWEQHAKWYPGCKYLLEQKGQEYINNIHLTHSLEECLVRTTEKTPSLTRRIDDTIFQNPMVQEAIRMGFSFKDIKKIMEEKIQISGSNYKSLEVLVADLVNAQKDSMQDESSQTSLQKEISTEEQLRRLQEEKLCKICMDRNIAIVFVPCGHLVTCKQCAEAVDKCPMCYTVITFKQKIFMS
# Chain of Dihydroorotate dehydrogenase (quinone), mitochondrial (Plasmodium falciparum (isolate 3D7)) (Q08210 whole entry, looked up): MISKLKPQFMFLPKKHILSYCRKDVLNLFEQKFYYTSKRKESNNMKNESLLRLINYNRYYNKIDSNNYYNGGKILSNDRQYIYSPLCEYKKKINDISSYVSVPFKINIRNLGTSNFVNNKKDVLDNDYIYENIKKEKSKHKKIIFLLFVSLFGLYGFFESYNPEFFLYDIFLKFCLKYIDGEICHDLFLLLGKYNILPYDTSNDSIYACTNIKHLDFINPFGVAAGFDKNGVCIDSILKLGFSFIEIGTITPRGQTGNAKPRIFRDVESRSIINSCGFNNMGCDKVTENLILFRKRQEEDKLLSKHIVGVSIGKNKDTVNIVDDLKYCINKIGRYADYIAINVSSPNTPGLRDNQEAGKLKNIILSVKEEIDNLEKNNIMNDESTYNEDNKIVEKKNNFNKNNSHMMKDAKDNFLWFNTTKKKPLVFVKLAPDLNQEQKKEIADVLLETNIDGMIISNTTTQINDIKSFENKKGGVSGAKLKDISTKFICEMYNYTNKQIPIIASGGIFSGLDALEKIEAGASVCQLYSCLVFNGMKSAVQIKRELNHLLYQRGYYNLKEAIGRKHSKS
compound,measurement,setting,value
COc1ccc2c(c1)O[C@@H](c1cccc(C(F)(F)F)c1)[C@H](O)C2=O,z-score,[1],0.669
same,z-score,[2],-14.3 (active)
same,z-score,[3],-0.104 (inactive)
same,composite z-score,[4],-0.445 (inactive)
same,z-score,[5],0.699 (inactive)
same,z-score,[6],-1.04 (inactive)
same,z-score,[7],1.23 (inactive)
same,z-score,[8],1.34 (inactive)
same,z-score,[9],0.8
same,composite z-score,[10],0.0223
same,composite z-score,[11],0.245 (inactive)
same,composite z-score,[12],-0.233
same,z-score,[13],0.142
same,z-score,[14],0.16 (inactive)
O=C1[C@H]2CCn3c(=O)n(Cc4cc5c(cc4Cl)OCO5)c(=O)n3[C@H]2[C@H](O)[C@@H]2O[C@H]12,z-score,[1],-0.581
same,z-score,[2],-0.0756 (inactive)
same,z-score,[3],-1.3 (inactive)
same,composite z-score,[4],-0.877 (inactive)
same,z-score,[5],-0.838 (inactive)
same,z-score,[6],0.533 (inactive)
same,z-score,[7],0.552 (inactive)
same,z-score,[8],0.669 (inactive)
same,z-score,[9],-1.3
same,composite z-score,[10],-0.146
same,composite z-score,[11],0.188 (inactive)
same,composite z-score,[12],0.639
same,z-score,[13],0.0829
same,z-score,[14],-0.543 (inactive)
CCOC(=O)[C@H](Cc1ccccc1)NC(=O)CCC1CC(OC(=O)NCCc2ccc(F)cc2)CC2(CCCC(COC(=O)NCc3cccc(C(F)(F)F)c3)O2)O1 (some centres undefined),z-score,[1],0.134
same,z-score,[2],-0.0427 (inactive)
same,z-score,[3],0.853 (inactive)
same,composite z-score,[4],-0.276 (inactive)
same,z-score,[5],0.544 (inactive)
same,z-score,[6],0.322 (inactive)
same,z-score,[7],0.141 (inactive)
same,z-score,[8],0.0159 (inactive)
same,z-score,[9],0.864
same,composite z-score,[10],-0.102
same,composite z-score,[11],0.966 (inactive)
same,composite z-score,[12],0.463
same,z-score,[13],-1.9
same,z-score,[14],-3.11 (inactive)
COC(OC)[C@@H](C)[C@H](OC)[C@@H](C)[C@H](OC)c1ccccc1,z-score,[1],-0.634
same,z-score,[2],-1.31 (inactive)
same,z-score,[3],-2.8 (inactive)
same,composite z-score,[4],-2.36 (inactive)
same,z-score,[5],0.912 (inactive)
same,z-score,[6],-1.02 (inactive)
same,z-score,[7],0.366 (inactive)
same,z-score,[8],-0.0254 (inactive)
same,z-score,[9],-0.466
same,composite z-score,[10],-0.138
same,composite z-score,[11],-0.17 (inactive)
same,composite z-score,[12],-0.0245
same,z-score,[13],0.129
same,z-score,[14],-0.402 (inactive)
O=C(NN=C1C[C@@H](O)[C@@H](O)[C@@H]2[C@@H]3C(=O)N(Cc4ccccc4)C(=O)[C@@H]3CC[C@H]12)OCc1ccccc1,z-score,[1],0.604
same,z-score,[2],-0.921 (inactive)
same,z-score,[3],1.14 (inactive)
same,composite z-score,[4],-0.993 (inactive)
same,z-score,[5],0.471 (inactive)
same,z-score,[6],-0.948 (inactive)
same,z-score,[7],0.59 (inactive)
same,z-score,[8],-0.783 (inactive)
same,z-score,[9],0.9
same,composite z-score,[10],-0.21
same,composite z-score,[11],-0.578 (inactive)
same,composite z-score,[12],-0.0586
same,z-score,[13],0.892
same,z-score,[14],-0.2 (inactive)
C=CC[C@@H]1C=CC(ON=C(C)C)[C@@H](CO)O1 (some centres undefined),z-score,[1],-0.689
same,z-score,[2],0.381 (inactive)
same,z-score,[3],-0.389 (inactive)
same,composite z-score,[4],0.532 (inactive)
same,z-score,[5],-0.254 (inactive)
same,z-score,[6],1.1 (inactive)
same,z-score,[7],0.832 (inactive)
same,z-score,[8],-1.16 (inactive)
same,z-score,[9],0.283
same,composite z-score,[10],-0.267
same,composite z-score,[11],-0.649 (inactive)
same,composite z-score,[12],-0.0372
same,z-score,[13],0.367
same,z-score,[14],2.62 (inactive)
